DUX4 txn inh = DUX4-mediated transcription inhibition; AID 1224904; hit rate 0.8% among 37,000; activity change, negative = inhibition, % (test concentration not listed); 293T-iDUX4 ZSCAN4-Gaussia luciferase reporter, 24 h; active compounds read low;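 active = mean inhibition of at least 10% in the main channel, exceeding the control channel by a set limit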;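 note: 0% = median of neutral control wells and -100% = median of positive control wells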
* = called active by the depositor; ! = not confirmed by another sample. The sample as a whole holds a higher share of hits than the screen did.

SMILES	DUX4 txn inh
C[C@@H]1CN([C@@H](C)CO)C(=O)c2ccccc2-c2ccccc2CO[C@@H]1CN(C)Cc1cccc(F)c1	12
Cc1cccc(-c2ccc(C3[C@@H]4CN(Cc5cccc(F)c5)C[C@H]3N4)cc2)c1 (some centres not stated)	-55*!
C[C@H]1CN([C@@H](C)CO)C(=O)CCCn2nncc2CO[C@@H]1CN(C)Cc1ccc(O)cc1	0
COCC(=O)Nc1ccc2c(c1)[C@H]1C[C@H](CC(=O)NCc3ccccc3F)O[C@@H](CO)[C@H]1O2	5
O=C(CN1CCOCC1)N1CCCCN2[C@H](CO)[C@@H](c3ccc(C#Cc4ccccc4F)cc3)[C@H]2C1	-7
COc1ccc2c3c(n(C)c2c1)[C@@H](CO)N(Cc1ccccn1)CC31CN(C(=O)NC(C)C)C1	13
COc1ccc2c3c([nH]c2c1)[C@@H](CO)N(Cc1ccccn1)CC31CN(C(C)=O)C1	17
COc1ccc2c3c(n(C)c2c1)[C@@H](CO)N(CC1CCOCC1)CC31CCN(C(=O)Nc2ccccc2)CC1	-4
CN1[C@H](CO)[C@@H]2c3ccccc3N(C(=O)Nc3ccccc3F)C[C@@H]21	-2
CC(C)C[C@H]1COCc2cn(nn2)CC[C@@H](Cc2cccc(Cl)c2)C(=O)N1	3
O=C(C[C@@H]1C[C@H]2c3cc(NC(=O)Cc4ccncc4)ccc3O[C@H]2[C@@H](CO)O1)NCc1ccc(-c2ccccc2)cc1	-31*
C[C@@H](NC(=O)C[C@@H]1CC[C@@H]2[C@H](COC[C@@H](O)CN2Cc2cc(F)ccc2F)O1)c1ccccc1	7
O=S(=O)(c1cccs1)N1CCCCN2[C@H](C1)[C@H](c1ccc(Br)cc1)[C@@H]2CO	-7
Cc1cccc(-c2ccc(C3[C@@H]4CN(C(=O)C5CCOCC5)C[C@H]3N4)cc2)c1 (some centres not stated)	7
CCCNC(=O)C[C@H]1CC[C@@H]2[C@@H](COc3ccc(NC(=O)c4cccc(C(F)(F)F)c4)cc3C(=O)N2C)O1	3
COCC#Cc1ccc([C@H]2[C@@H](CO)N3CCCCN(C(=O)Nc4cc(F)ccc4F)C[C@H]23)cc1	-23*
CC(C)C#Cc1ccc([C@@H]2[C@H]3CN(C(=O)c4ccc(F)cc4)CCCCN3[C@H]2CO)cc1	-26*
O=C(C[C@@H]1CC[C@@H]2[C@H](COC[C@H](O)CN2S(=O)(=O)c2ccc(F)cc2)O1)NCc1ccncn1	9
OC[C@H]1[C@@H](c2ccc(-c3cccc(F)c3)cc2)[C@H]2CN(Cc3cncnc3)CCCCN21	5
CN1C(=O)c2cc(NC(=O)C3CCCC3)ccc2OC[C@H]2O[C@@H](CC(=O)NCC(F)(F)F)CC[C@@H]21	5
O=S(=O)(c1ccc(F)cc1)N1CCCCN2[C@H](CO)[C@@H](c3ccc(C#CC4CC4)cc3)[C@@H]2C1	-9
CC(C)C#Cc1ccc([C@H]2[C@@H](CO)N3CCCCN(C(=O)c4ccc(F)cc4)C[C@H]23)cc1	-40*
N#Cc1cccc(-c2ccc(C3[C@@H]4CN(C(=O)Cc5ccncc5)C[C@H]3N4)cc2)c1 (some centres not stated)	-26*!
C/C=C/c1ccc([C@H]2[C@@H](CO)N3CCCCN(S(=O)(=O)c4cccc(C)c4)C[C@@H]23)cc1	-44*
CN1C(=O)c2cc(NC(=O)c3ccc(F)c(F)c3)ccc2OC[C@@H]2O[C@@H](CC(=O)N[C@H]3CCN(Cc4ccccc4)C3)CC[C@@H]21	4
SMILES	DUX4 txn inh
CCCNC(=O)[C@@H]1[C@@H](CO)[C@@H]2Cn3c(ccc(-c4ccccc4F)c3=O)[C@H]1N2C(=O)CC	8
CO[C@@H](CN(C)S(=O)(=O)c1cn(C)cn1)[C@H](C)CN(C(=O)Nc1ccc(F)cc1)[C@@H](C)CO	2
O=C(Nc1ccc(F)cc1)N1CCCCN2[C@H](C1)[C@H](c1ccc(-c3cccc(F)c3)cc1)[C@@H]2CO	9
Cc1cccc(S(=O)(=O)N(C)C[C@@H]2OCc3ccccc3-c3c(n(C)c4ccccc34)C(=O)N([C@@H](C)CO)C[C@H]2C)c1	-53*
CNC(=O)C[C@H]1CC[C@H]2[C@@H](COC[C@H](O)CN2Cc2ccc(Cl)c(Cl)c2)O1	0
Cc1noc(C)c1S(=O)(=O)Nc1ccc2c(c1)C(=O)N([C@H](C)CO)C[C@@H](C)[C@@H](CN(C)C(=O)c1ccncc1)OCCCC[C@@H](C)O2	-4
COc1ccc2c3c(n(C)c2c1)[C@H](CO)N(C(=O)Nc1ccccc1F)CC31CN(C(C)=O)C1	11
N#Cc1ccc(-c2ccc([C@H]3[C@H](CO)N4CCCCN(C(=O)Nc5ccc(F)cc5)C[C@@H]34)cc2)cc1	10
O=C1N[C@@H](Cc2ccccc2)COCc2cn(nn2)CC[C@@H]1Cc1ccc(Cl)cc1	-2
CO[C@H]1CN(C)C(=O)c2cc(C#N)ccc2OCC[C@@H]2CC[C@@H](OC)[C@H](CN(C)C(=O)[C@@H]1C)O2	1
O=C(C1CC1)N1CCCCN2[C@H](C1)[C@H](c1ccc(-c3cccc(F)c3)cc1)[C@@H]2CO	1
COc1ccc2c3c([nH]c2c1)[C@@H](CO)N(CC1CC1)CC31CCN(C(=O)NC2CCCC2)CC1	-2
O=C(c1cccnc1)N1CC[C@H]2[C@H](CO)Nc3ccc(C#Cc4cccnc4)cc3[C@H]21	9
